Experimental data reported in PubChem BioAssay (Tox21).
Inconclusive results are not listed. Calls of active or inactive are those of the source. Unless noted, calls come from the whole dose curve; as a rule, active = well fitted curve in the direction sought with a large enough effect in the repeat runs; inconclusive = weak or mixed curves; inactive = no such curve, though single readings can be large; an effect the other way counts as inactive or inconclusive.

What was measured:
[1] = qHTS assay to identify small molecule antagonists of the retinoid acid receptor (RAR) signaling pathway - cell viability counter screen (AID 1159551); note: nearly all actives have a fitted effect of over 35% in size
How it was run: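 In this counter screen, the RARE-luciferase line C3RL4 was exposed for 6 h at 37 C and 5% CO2 to compounds with retinol at 1 uM final. Cellular ATP, read by luminescence, served as the viability measure.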

[2] = qHTS assay to identify small molecule antagonists of the estrogen related receptor (ERR) signaling pathway from Tox21 library - cell viability counter screen (AID 1224834); note: nearly all actives have a fitted effect of over 30% in size
How it was run: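 Counter screen run in ERR cells (2,000 cells/well): cells pre-incubated 6 h, then treated with compounds for 17.5 h at 37 C. Fluorescence was read 30 min after CellTiter-Fluor addition.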

[3] = target: Luciferin 4-monooxygenase (Photinus pyralis) (UniProt P08659); test: qHTS assay to identify small molecule inhibitors of firefly luciferase (AID 1224835); note: series mostly up to about 120 µM; nearly all actives have a fitted effect of over 25% in size
Chain of Luciferin 4-monooxygenase (Photinus pyralis) (P08659 whole entry, looked up): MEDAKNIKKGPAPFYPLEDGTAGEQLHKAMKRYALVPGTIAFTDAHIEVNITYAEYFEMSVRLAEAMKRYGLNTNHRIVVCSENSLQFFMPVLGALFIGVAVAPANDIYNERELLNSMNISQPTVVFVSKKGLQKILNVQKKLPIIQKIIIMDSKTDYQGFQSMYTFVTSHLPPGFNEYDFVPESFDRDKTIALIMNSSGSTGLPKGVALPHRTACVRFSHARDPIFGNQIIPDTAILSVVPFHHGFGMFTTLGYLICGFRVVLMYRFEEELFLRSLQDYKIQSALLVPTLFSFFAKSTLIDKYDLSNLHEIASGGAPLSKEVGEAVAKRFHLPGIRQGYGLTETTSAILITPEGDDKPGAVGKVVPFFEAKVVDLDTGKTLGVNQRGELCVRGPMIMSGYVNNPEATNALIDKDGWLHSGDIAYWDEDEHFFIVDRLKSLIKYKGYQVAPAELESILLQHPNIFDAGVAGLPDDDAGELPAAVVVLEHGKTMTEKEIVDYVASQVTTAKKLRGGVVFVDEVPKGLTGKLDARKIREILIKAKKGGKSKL
How it was run: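 Biochemical qHTS: compounds run as interplate titrations against purified firefly enzyme, with D-luciferin and ATP each at its KM concentration. Light output recorded by CCD imaging.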

[4] = qHTS assay to identify small molecule agonists of the constitutive androstane receptor (CAR) signaling pathway - cell viability counter screen (AID 1224836); note: series mostly up to about 92 µM; nearly all actives have a fitted effect of over 45% in size
How it was run: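 HepG2 cells stably carrying hCAR and a CYP2B6-2.2kb reporter were plated 4 h, then given compounds at 15 concentrations plus PK11195 (final 0.75 uM). After 23 h at 37 C, viability was read by CellTiter-Fluor fluorescence.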

[5] = qHTS assay to identify small molecule antagonists of the constitutive androstane receptor (CAR) signaling pathway - cell viability counter screen (AID 1224837); note: series mostly up to about 92 µM; nearly all actives have a fitted effect of over 45% in size
How it was run: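 CITCO at 50 nM final was added alongside compounds (15 concentrations) to double-stable hCAR/CYP2B6-2.2kb HepG2 cells. Following 23 hr at 37 C, cell viability was quantified by CellTiter-Fluor fluorescence intensity.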

[6] = qHTS assay to identify small molecule antagonists of the estrogen related receptor signaling pathway with the pleiotropic PPARgamma coactivator (PGC) from Tox21 10K library - cell viability counter screen (AID 1224840; active = well fitted cell-killing curve with a large enough effect in the repeat runs, not every such curve was filed as active; note: nearly all actives have a fitted effect of over 40% in size)
How it was run: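 Readout: fluorescence intensity from CellTiter-Fluor after 30 min at 37 C/5% CO2. Preceded by 17.5 h treatment of PGC/ERR cells with DMSO-dissolved compounds, added 6 h post-seeding.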

[7] = qHTS assay to identify small molecule agonists of the hypoxia (HIF-1) signaling pathway - cell viability counter screen (AID 1224844; calls by dose curve; note: nearly all actives have a fitted effect of over 50% in size)
How it was run: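 In this counter screen, HRE-bla ME-180 cell viability after 17 hrs of compound exposure at 37C was read by CellTiter-Glo luminescence, multiplexed with the beta-lactamase reporter measurement.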

[8] = target: Nuclear receptor subfamily 1 group I member 3 (Homo sapiens) (UniProt Q14994); test: qHTS assay to identify small molecule antagonists of the constitutive androstane receptor (CAR) signaling pathway (AID 1224838); note: nearly all actives have a fitted effect of over 40% in size
Chain of Nuclear receptor subfamily 1 group I member 3 (Homo sapiens) (Q14994 whole entry, looked up): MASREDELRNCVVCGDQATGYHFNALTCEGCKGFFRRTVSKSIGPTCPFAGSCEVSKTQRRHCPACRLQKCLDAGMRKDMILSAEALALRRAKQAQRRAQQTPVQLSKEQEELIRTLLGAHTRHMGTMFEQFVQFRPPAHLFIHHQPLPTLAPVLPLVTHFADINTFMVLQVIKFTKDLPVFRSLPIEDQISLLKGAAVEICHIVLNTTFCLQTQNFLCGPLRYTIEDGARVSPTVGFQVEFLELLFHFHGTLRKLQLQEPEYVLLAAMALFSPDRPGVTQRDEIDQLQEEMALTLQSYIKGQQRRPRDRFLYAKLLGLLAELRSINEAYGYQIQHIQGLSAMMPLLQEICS
How it was run: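 Inhibition of CITCO-driven (50 nM final) CYP2B6 reporter expression is measured in HepG2 cells stably carrying hCAR. Fifteen compound concentrations are applied for 24 h at 37 C, followed by luciferase luminescence.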

[9] = target: Nuclear receptor subfamily 1 group I member 3 (Homo sapiens) (UniProt Q14994); test: qHTS assay to identify small molecule agonists of the constitutive androstane receptor (CAR) signaling pathway (AID 1224839); note: series mostly up to about 92 µM; nearly all actives have a fitted effect of over 15% in size
How it was run: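 HepG2 cells stably expressing hCAR and a CYP2B6-2.2kb luciferase reporter were treated with compounds at 15 concentrations plus 0.75 uM PK11195 (final) for 24 h at 37 C; luminescence was read after ONE-Glo addition.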

[10] = target: Thyrotropin receptor (Homo sapiens) (UniProt P16473); test: qHTS assay to identify small molecule agonists of the thyroid stimulating hormone receptor (TSHR) signaling pathway (AID 1224843; calls by dose curve; note: nearly all actives have a fitted effect of over 45% in size)
Chain of Thyrotropin receptor (Homo sapiens) (P16473 whole entry, looked up): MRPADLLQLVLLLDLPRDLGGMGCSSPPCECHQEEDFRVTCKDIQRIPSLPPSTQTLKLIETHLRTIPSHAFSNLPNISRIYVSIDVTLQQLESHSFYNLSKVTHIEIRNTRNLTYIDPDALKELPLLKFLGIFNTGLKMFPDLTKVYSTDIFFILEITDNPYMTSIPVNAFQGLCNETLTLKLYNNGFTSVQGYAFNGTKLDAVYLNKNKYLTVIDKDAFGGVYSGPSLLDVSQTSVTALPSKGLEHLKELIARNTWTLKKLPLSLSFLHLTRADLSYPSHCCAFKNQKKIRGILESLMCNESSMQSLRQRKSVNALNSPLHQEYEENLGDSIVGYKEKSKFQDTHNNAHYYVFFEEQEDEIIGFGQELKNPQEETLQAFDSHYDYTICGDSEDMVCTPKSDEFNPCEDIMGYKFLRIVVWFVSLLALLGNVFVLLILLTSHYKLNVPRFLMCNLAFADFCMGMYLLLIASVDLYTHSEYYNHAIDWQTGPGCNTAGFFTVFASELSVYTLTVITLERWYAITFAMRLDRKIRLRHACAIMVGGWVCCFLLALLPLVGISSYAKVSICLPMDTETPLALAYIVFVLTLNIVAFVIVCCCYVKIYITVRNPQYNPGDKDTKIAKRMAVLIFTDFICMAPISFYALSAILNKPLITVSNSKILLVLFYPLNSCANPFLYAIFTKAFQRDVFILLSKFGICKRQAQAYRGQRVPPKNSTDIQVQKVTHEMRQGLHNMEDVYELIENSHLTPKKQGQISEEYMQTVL
How it was run: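 Agonist-mode screen: TSHR HEK293 cells received test chemicals for half an hour at room temperature, then HTRF cAMP detection reagents for one hour prior to fluorescence measurement. Each chemical ran as a 15-concentration series, triplicated.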

[11] = qHTS assay to identify small molecule antagonists of the estrogen related receptor signaling pathway with the pleiotropic PPARgamma coactivator (PGC) from Tox21 10K library (AID 1224841; call rule not given here; note: series mostly up to about 92 µM; actives are mostly falling curves and most rising ones were filed inactive; nearly all actives have a fitted effect of over 50% in size)
How it was run: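 One-Glo luminescence, measured after half an hour at room temperature, quantified reporter output of PGC/ERR cells. These had been plated at 2,000 per well, incubated 6 h, dosed with compounds in DMSO, then kept 18 h at 37 C.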

[12] = qHTS assay to identify small molecule agonists of the estrogen related receptor signaling pathway with the pleiotropic PPARgamma coactivator (PGC) from Tox21 10K library (AID 1224842); note: nearly all actives have a fitted effect of over 15% in size
How it was run: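 PGC/ERR reporter cell line, 2,000 cells per well, incubated 6 h at 37 C before 23 nL compound in DMSO was added. After 18 h at 37 C, One-Glo luminescence read following 30 min at room temperature.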

[13] = qHTS assay to identify small molecule antagonists of the retinoic acid receptor (RAR) signaling pathway (AID 1159552; note: nearly all actives have a fitted effect of over 50% in size)
How it was run: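 RARE-luc C3RL4 cells; cpds + 1 uM (final) retinol, 6 hr, 37 C/5% CO2; luciferase reagent, 30 min RT, luminescence readout. Inhibitors of retinol-driven signal scored.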

Measured: Potency

CC[N+](CC)(CC(=O)Nc1c(C)cccc1C)Cc1ccccc1
inactive: [1] | [2] | [3] | [4] | [5] | [6] | [7]

Cc1ncc(CO)c(CO)c1O
inactive: [1] | [2] | [3] | [4] | [5] | [6] | [7]

CC(C)c1ccc(C(C)C)cc1
inactive: [1] | [2] | [3] | [4] | [5] | [8] | [9] | [6] | [10] | [7]

COC(=O)OC
inactive: [1] | [2] | [4] | [5] | [8] | [9] | [6] | [11] | [12] | [7]

CC(=O)c1nccs1
inactive: [1] | [13] | [2] | [4] | [5] | [8] | [9] | [6] | [10] | [7]

CC(C)(CO)CO
inactive: [1] | [2] | [3] | [4] | [5] | [6] | [11] | [12] | [10] | [7]

Cc1ccncc1
inactive: [1] | [13] | [2] | [4] | [5] | [6] | [10] | [7]
